Screen size: about 310,000 compounds; about 14,000 (4.5%) showed an effect of 50% or more. Effects have a minus sign here. Shown is part of a subset that was picked to be rich in strong results.
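Note: peak tail current of the secondary pulse compared with the same well before compound.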

The target in this assay is human ether-à-go-go-related gene (hERG) potassium channel (human, UniProt Q12809). Nature of the assay: primary screen, population patch clamp on CHO cells stably expressing hERG; higher = less effect of the substance.
human ether-à-go-go-related gene (hERG) potassium channel, sequence (Q12809 whole entry, looked up): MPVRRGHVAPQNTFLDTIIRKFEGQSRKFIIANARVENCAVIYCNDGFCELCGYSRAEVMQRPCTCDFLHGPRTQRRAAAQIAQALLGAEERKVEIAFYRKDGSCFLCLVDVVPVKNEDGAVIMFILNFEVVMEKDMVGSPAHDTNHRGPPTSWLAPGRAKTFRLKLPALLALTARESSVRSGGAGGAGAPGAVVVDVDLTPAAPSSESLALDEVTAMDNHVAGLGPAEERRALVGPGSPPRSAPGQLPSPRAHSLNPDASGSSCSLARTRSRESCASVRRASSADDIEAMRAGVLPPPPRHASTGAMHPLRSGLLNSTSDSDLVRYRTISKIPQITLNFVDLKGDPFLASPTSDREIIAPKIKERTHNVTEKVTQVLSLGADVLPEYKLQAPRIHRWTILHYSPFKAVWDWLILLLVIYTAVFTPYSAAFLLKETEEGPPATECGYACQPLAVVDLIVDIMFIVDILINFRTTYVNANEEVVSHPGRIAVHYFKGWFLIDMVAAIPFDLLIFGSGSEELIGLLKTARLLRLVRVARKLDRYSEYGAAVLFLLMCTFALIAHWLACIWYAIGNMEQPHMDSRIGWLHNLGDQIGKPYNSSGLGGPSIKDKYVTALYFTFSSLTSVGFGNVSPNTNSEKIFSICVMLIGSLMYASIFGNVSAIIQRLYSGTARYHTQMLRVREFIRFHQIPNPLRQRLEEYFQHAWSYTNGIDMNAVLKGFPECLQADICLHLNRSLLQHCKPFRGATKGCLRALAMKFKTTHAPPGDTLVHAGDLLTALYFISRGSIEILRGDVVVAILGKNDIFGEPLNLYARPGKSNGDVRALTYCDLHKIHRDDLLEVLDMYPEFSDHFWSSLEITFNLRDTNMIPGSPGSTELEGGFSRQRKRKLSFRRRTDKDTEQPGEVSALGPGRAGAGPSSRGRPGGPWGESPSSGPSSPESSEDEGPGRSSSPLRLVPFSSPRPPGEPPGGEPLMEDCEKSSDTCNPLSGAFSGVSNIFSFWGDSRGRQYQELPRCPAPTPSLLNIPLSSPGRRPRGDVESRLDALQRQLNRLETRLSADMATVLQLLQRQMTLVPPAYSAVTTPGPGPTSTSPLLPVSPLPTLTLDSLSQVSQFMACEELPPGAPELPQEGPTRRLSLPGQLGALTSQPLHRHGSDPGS
Regarding `Cc1ccc(S(=O)(=O)N2CCN(C(=O)CCn3nc(C)c(C)c3C)CC2)cc1`, the “hERG current change (%, negative = inhibition) at 10uM” value was 11.1%.

As to `COc1cc(OC)cc(C(=O)NNC(=O)c2cc(S(=O)(=O)N3CCOCC3)ccc2F)c1`, the “hERG current change (%, negative = inhibition) at 10uM” value was found to be -1.89%.

With `COc1ccc(-c2cc(=O)oc3cc(OCC(=O)NCc4ccccn4)ccc23)cc1`, the “hERG current change (%, negative = inhibition) at 10uM” value was -6.52%.

Consider `CCOC(=O)C1(Cc2cccc(OC)c2)CCN(Cc2cccc(OC)c2O)CC1`, for which the “hERG current change (%, negative = inhibition) at 10uM” value is reported as -66%.

With `CC(NC(=O)C(C(=O)c1cccc([N+](=O)[O-])c1)n1cc(Cl)ccc1=O)c1ccccc1` (stereo not drawn), the “hERG current change (%, negative = inhibition) at 10uM” value was determined as -15%.

On to `COc1ccc(-c2noc3c2-c2nc(-c4ccc(Cl)cc4)sc2CC3)cc1`, for which the “hERG current change (%, negative = inhibition) at 10uM” value is on record as 9.5%.

As for `CCCCNC(=O)C1c2ccccc2C(=O)N(c2ccc(OC)cc2)C1c1ccc(OC)cc1` (stereo not drawn), the “hERG current change (%, negative = inhibition) at 10uM” value is -18.6%.

Regarding `O=C(Nc1ccc(-c2csnn2)cc1)C(Cl)(Cl)Cl`, the “hERG current change (%, negative = inhibition) at 10uM” value is recorded as 17.5%.

As for `COc1cc(/C=C/C(=O)OCC(=O)Nc2sc3c(c2C#N)CCC(C)C3)ccc1OCC#N` (stereo not drawn), the “hERG current change (%, negative = inhibition) at 10uM” value amounted to 12.1%.

On to `Cc1ccc(NC(=O)CSc2nnc(CNC(=O)c3ccccc3F)o2)cc1`, for which the “hERG current change (%, negative = inhibition) at 10uM” value is reported as 2.03%.

In the case of `O=C(Nc1ccc(Oc2cccnc2)nc1)c1ccc(C(F)(F)F)cc1`, the “hERG current change (%, negative = inhibition) at 10uM” value came out at -30%.

On to `Cc1onc(-c2c(Cl)cccc2Cl)c1C(=O)N1CCc2ccccc21`, for which the “hERG current change (%, negative = inhibition) at 10uM” value is on record as -19.9%.

Consider `O=C(c1ccc(Cl)cc1)c1cc([N+](=O)[O-])ccc1N1CCOCC1`, for which the “hERG current change (%, negative = inhibition) at 10uM” value was -32.4%.

As to `CCN1CCN(c2ncnc3c2c(-c2ccccc2)cn3-c2ccc(F)cc2)CC1`, the “hERG current change (%, negative = inhibition) at 10uM” value is -74.5%.

Regarding `CCC(C)NC(=O)CSC1=Nc2ccccc2C2=NC(CC(=O)NCc3ccc(F)cc3)C(=O)N12` (stereo not drawn), the “hERG current change (%, negative = inhibition) at 10uM” value is listed as -11.4%.

For the compound `COc1ccc(N=Cc2c(O)[nH]c3ccccc23)cc1`, the “hERG current change (%, negative = inhibition) at 10uM” value is 0.417%.

With `CCCNc1c(NS(=O)(=O)c2ccc(C3CCCCC3)cc2)c(=O)oc2ccccc12`, the “hERG current change (%, negative = inhibition) at 10uM” value came to 21.9%.

With `CC1CCCCC1NC(=O)CN1CCC(NC(=O)c2ccc([N+](=O)[O-])cc2)CC1` (stereo not drawn), the “hERG current change (%, negative = inhibition) at 10uM” value is 2.55%.

Consider `Cc1cc(C)n(-c2cc(N3CCN(S(=O)(=O)c4ccc(Cl)cc4)CC3)ccc2[N+](=O)[O-])n1`, for which the “hERG current change (%, negative = inhibition) at 10uM” value came out at -32.8%.

As for `CCn1cc(CN2CCCC(C(=O)Nc3ccc(-c4cscn4)cc3)C2)c(C)n1` (stereo not drawn), the “hERG current change (%, negative = inhibition) at 10uM” value is -8.71%.

Regarding `O=C(CN(Cc1ccc(Cl)cc1)C(=O)c1csnn1)NCc1ccccc1`, the “hERG current change (%, negative = inhibition) at 10uM” value is given as -56.7%.

For the compound `O=C1C2=C(C(c3ccccc3)=NCCN2)C(c2cccc([N+](=O)[O-])c2)N1c1ccccc1` (stereo not drawn), the “hERG current change (%, negative = inhibition) at 10uM” value is on record as -21.3%.

Turning to `COc1ccc(C(CCNC(C)c2ccccc2)C(C)C)cc1` (stereo not drawn), the “hERG current change (%, negative = inhibition) at 10uM” value is recorded as -4.48%.

For `N#C/C(Cn1c[n+](NC(=O)Nc2ccccc2)cn1)=N/O.[Cl-]`, the “hERG current change (%, negative = inhibition) at 10uM” value is 16.2%.

`COc1ccc(-c2noc(N3CCCC(C(=O)Nc4ccccc4F)C3)n2)cc1` (stereo not drawn): the “hERG current change (%, negative = inhibition) at 10uM” value is 15.5%.

For the compound `CCOC(=O)N1CCC(N2Cc3cccc(C(=O)NCc4ccccc4OC)c3C2=O)CC1`, the “hERG current change (%, negative = inhibition) at 10uM” value is given as -71.2%.

Take `COCc1c(C(=O)N2CCN(c3ccc(C(F)(F)F)cn3)CC2)oc2ccccc12`: the “hERG current change (%, negative = inhibition) at 10uM” value was found to be -23.7%.

For `CN1CCN(c2ccc(Cl)cc2NC(=O)/C=C/c2cccc(F)c2)CC1`, the “hERG current change (%, negative = inhibition) at 10uM” value is listed as -69.9%.

Turning to `O=[N+]([O-])c1cccc(-c2nc3ccc([N+](=O)[O-])cc3[nH]2)c1`, the “hERG current change (%, negative = inhibition) at 10uM” value turned out to be 8.34%.

In the case of `O=C(c1ccco1)N1CCN(CC(O)COc2ccc(Br)cc2)CC1` (stereo not drawn), the “hERG current change (%, negative = inhibition) at 10uM” value was -72.6%.

Take `O=C(Nc1c2c(nn1-c1ccccc1)CS(=O)C2)c1ccc(Br)o1` (stereo not drawn): the “hERG current change (%, negative = inhibition) at 10uM” value is reported as 1.07%.

As to `CN(C)Cc1nc2ccccc2c(=O)n1Cc1nc(-c2cc3ccccc3o2)cs1`, the “hERG current change (%, negative = inhibition) at 10uM” value is 9.3%.

`CCOc1ccc(CCNC(=O)COC(=O)c2ccc(OC)c(OC)c2OC)cc1OCC`: the “hERG current change (%, negative = inhibition) at 10uM” value is given as 12.2%.

On to `COc1ccc(CN(C(=O)CNC(=O)c2ccco2)C(C(=O)NC2CCCC2)c2ccco2)cc1` (stereo not drawn), for which the “hERG current change (%, negative = inhibition) at 10uM” value was -15.9%.

Regarding `O=C(CCC1N=C2c3ccccc3N=C(SCC(=O)NCc3ccco3)N2C1=O)NCc1ccco1` (stereo not drawn), the “hERG current change (%, negative = inhibition) at 10uM” value is given as 12.7%.

In the case of `COc1ccccc1C(=O)NCC(=O)NC(C)c1ccc(-n2ccnc2)cc1` (stereo not drawn), the “hERG current change (%, negative = inhibition) at 10uM” value is on record as -66.4%.

Turning to `COc1ccc(-n2cc(CN(C)C(C)c3ccncn3)c(-c3cccc(F)c3)n2)cc1` (stereo not drawn), the “hERG current change (%, negative = inhibition) at 10uM” value stood at -39.9%.

For `O=C(COC(=O)Cc1cn2ccsc2n1)NCc1ccc2c(c1)OCO2`, the “hERG current change (%, negative = inhibition) at 10uM” value is reported as -15.2%.

As to `CCOc1ccc(C(C)(N)C(=O)O)cc1` (stereo not drawn), the “hERG current change (%, negative = inhibition) at 10uM” value is given as -2.39%.

Regarding `COc1ccc(/C=C/C(=O)Nc2nc(C)c(C(=O)N(C)C)s2)cc1`, the “hERG current change (%, negative = inhibition) at 10uM” value is reported as 3.15%.

Consider `CCOc1ccccc1C(=O)N1CCC(n2nnc3cc(C)ccc32)CC1`, for which the “hERG current change (%, negative = inhibition) at 10uM” value is -47.4%.

In the case of `C/C(=N\NS(=O)(=O)c1cccc([N+](=O)[O-])c1)c1cc2ccccc2o1`, the “hERG current change (%, negative = inhibition) at 10uM” value came out at -2.61%.

`COC(=O)C1Sc2[nH]c(=O)sc2C2c3ccccc3OC(=O)C12` (stereo not drawn): the “hERG current change (%, negative = inhibition) at 10uM” value was -22.6%.

Regarding `Clc1ccc2oc(-c3cccnc3)nc2c1`, the “hERG current change (%, negative = inhibition) at 10uM” value is -14.9%.

As for `CCOc1ccccc1CNCCc1ccc2c(c1)OCO2.Cl`, the “hERG current change (%, negative = inhibition) at 10uM” value is listed as -32.8%.

With `CCOc1ccc(NC(=O)CCN2C(=O)CSc3ccccc32)cc1`, the “hERG current change (%, negative = inhibition) at 10uM” value was -25.3%.

As to `Cc1ccc2nc(-c3ccc4c(c3)OCCO4)cc(C(=O)O)c2c1`, the “hERG current change (%, negative = inhibition) at 10uM” value is 4.86%.

As to `COc1ccc(C(CNC(=O)c2cccc(NS(=O)(=O)c3ccccc3)c2)N(C)C)cc1` (stereo not drawn), the “hERG current change (%, negative = inhibition) at 10uM” value was -46.4%.

With `CCOC(=O)c1ccc(CNC(=O)CCC(=O)O)cc1`, the “hERG current change (%, negative = inhibition) at 10uM” value is listed as 4.15%.

On to `Cn1c(CN2CCN(c3cccc(Cl)c3)CC2)nc2ccccc21`, for which the “hERG current change (%, negative = inhibition) at 10uM” value is given as -44.7%.

As to `COc1ccc(CCNc2nc(N3CCOCC3)nc(N3CCOCC3)n2)cc1OC`, the “hERG current change (%, negative = inhibition) at 10uM” value was 3.45%.

For `COc1ccccc1-n1c(CCC(=O)O)ccc1-c1ccccc1`, the “hERG current change (%, negative = inhibition) at 10uM” value was -12.9%.

On to `O=C(Nc1cc(Cl)ccc1-n1cncn1)c1cccc(S(=O)(=O)N2CCOCC2)c1`, for which the “hERG current change (%, negative = inhibition) at 10uM” value is listed as -61.9%.

With `CCCc1cc(=O)n2[nH]c(-c3ccc(C)cc3)cc2n1`, the “hERG current change (%, negative = inhibition) at 10uM” value is -0.208%.

On to `COc1ccc(NC(=O)CN2CCC(n3c(C)nc4cc(F)ccc43)CC2)c(OC)c1`, for which the “hERG current change (%, negative = inhibition) at 10uM” value is reported as -4.64%.

Take `Cc1ccc(Cn2cccc(NC(=O)NCc3ccccc3)c2=O)cc1`: the “hERG current change (%, negative = inhibition) at 10uM” value is listed as -6.27%.

As for `Cc1csc(=O)n1CC(=O)OCC(=O)c1ccc(Br)cc1`, the “hERG current change (%, negative = inhibition) at 10uM” value is recorded as -14%.

These data come from publication PMC4336329 (PLoS ONE, 2015).
